Source: PubChem BioAssay (National Center for Advancing Translational Sciences (NCATS))
TRHR enhancer = TRH receptor (human) allosteric enhancement; P34981; TRHR cells, fluo-8 calcium fluorescence, EC20 TRH enhancement; enhancement, % at 2 µM; hit rate 0.66% among 360,000; AID 493056; in the data active means enhancement above about 30%; further: 0% is about no effect
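Enhancer read-out: after compound pinning and an initial kinetic agonist-mode read, an EC20 of TRH (10 nM final) was injected and fluo-8 calcium signal (Ex 480/Em 530) followed at 1 s/cycle for 100 cycles in TRHR-expressing cells.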
D1 ag = human D1 receptor agonism; P21728; HEK293 T-REx D1 cells, calcium flux, agonist mode; activation, % at 2 µM; hit rate 1% among 360,000; AID 504660; further: 0% is about no effect
Target sequence (P21728 whole entry, looked up): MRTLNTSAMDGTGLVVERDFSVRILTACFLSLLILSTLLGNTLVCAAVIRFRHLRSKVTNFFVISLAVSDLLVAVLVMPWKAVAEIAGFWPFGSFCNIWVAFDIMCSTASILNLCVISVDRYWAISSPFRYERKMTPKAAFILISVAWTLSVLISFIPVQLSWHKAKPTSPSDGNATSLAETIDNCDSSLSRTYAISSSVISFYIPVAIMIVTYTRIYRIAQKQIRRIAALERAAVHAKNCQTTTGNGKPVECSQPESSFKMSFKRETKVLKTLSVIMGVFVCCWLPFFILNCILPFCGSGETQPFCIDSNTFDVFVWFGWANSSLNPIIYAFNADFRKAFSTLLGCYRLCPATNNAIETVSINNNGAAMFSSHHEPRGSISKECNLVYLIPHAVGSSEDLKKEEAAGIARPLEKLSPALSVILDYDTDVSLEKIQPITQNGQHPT
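Tetracycline-induced HEK293 TREx D1 cells, force-coupled to calcium signalling, were dye-loaded with a no-wash calcium kit. Compound was pin-added after a 10 s baseline. Fluorescence was read kinetically at 1 cycle/s for 180 s, with calcium rises flagged as agonism.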
D1 potentiator = human D1 dopamine receptor positive modulation; P21728; HEK293 TREx D1 cells, calcium flux, dopamine EC20 potentiation; potentiation, % at 10 µM; hit rate 0.036% among 360,000; AID 504651; in the data active means potentiation above about 30%; further: 0% is about no effect
D1 antagonist = human D1 dopamine receptor antagonism; HEK293 TREx D1 cells, calcium flux, dopamine EC80; stronger effect = lower value; hit rate 3.2% among 360,000; AID 504652; activity change, negative = inhibition, % at 10 µM; in the data active means activity change below about -30%; further: on the % scale 0 is the no-effect control and ±100 the full control effect
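Tetracycline-induced HEK293 T-REx cells with force-coupled D1 receptor were loaded with a no-wash calcium dye. Compound was added after a 10 s baseline and read kinetically for 180 s; EC80 dopamine was then added and calcium flux followed another 180 s.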
TRHR ag = TRH receptor (human) agonism. TRHR cells, calcium flux fluo-8, FDSS agonist mode. activation, % at 2 µM. hit rate 0.18% among 360,000. AID 493084; further: 0% is about no effect
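In this calcium-flux screen, cells bearing human TRHR are dye-loaded with fluo-8, baselined for 10 cycles, then exposed to library compounds; positive kinetic calcium responses during the agonist phase mark hits, with TRH as control.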
* marks the source's active call; other numbers are inactive results; . = no result shown; ! = repeats disagree. Most compounds without a hit are left out; they make up all but 4.6% or so of the library. Unless noted, no stated cut-off is given here; in the data, active means activation above about 30%; inactive means the rest.

SMILES	TRHR enhancer	D1 ag	D1 potentiator	D1 antagonist	TRHR ag
CC(C)c1ccc(NC(=O)CN(Cc2ccccc2)S(C)(=O)=O)cc1	1	42*	-7	-20	0
Fc1ccc(-c2nn(-c3ccccc3)cc2CNCc2ccccc2)cc1	1	6	7	20	1
COc1ccc(N/C(N)=N/c2nc(C)cc(=O)[nH]2)cc1	7	4	-2	-37*	0
Cc1ccccc1-n1nnnc1SCC(=O)Nc1ccc(N2CCN(C)CC2)cc1	3	14	-13	-77*	0
CCN1CCN(C(=O)CCS(=O)(=O)c2cc3c(cc2Cl)NC(=O)CO3)CC1	2	1	-6	-15	0
Cc1ccc(CC(CC(=O)O)C(=O)Nc2ccc(Cl)cc2)cc1 (stereo unspecified)	-7	7	-5	-2	0
COC(=O)c1ccccc1S(=O)(=O)N1CCC(C(=O)OCc2cccc(OC)c2OC)CC1	4	44*	-1	-39*	1
O=C(CNC(=O)c1cccc2ccccc12)OC(C(=O)Nc1cc(C(F)(F)F)ccc1Cl)c1ccccc1 (stereo unspecified)	-4	-1	5	13	2
CC1CN(C(=S)Nc2ccc(F)cc2F)CC(C)O1 (stereo unspecified)	-5	0	5	2	0
O=C(COc1nsnc1N1CCOCC1)N/N=C/c1ccccc1O	32*	11	-5	-3	2
COc1ccc(S(=O)(=O)NNC(N)=S)cc1	31*	2	-1	10	0
O=C(CSc1ncccc1C(=O)Oc1ccccc1Cl)Nc1ccccc1Cl	-8	21	1	-10	-1
O=C(NNC(=O)C1CC1c1ccccc1)c1ccccc1F (stereo unspecified)	7	3	-5	9	0
O=C(NCc1ccccc1F)C(=O)NCC(c1ccco1)S(=O)(=O)c1cccs1 (stereo unspecified)	0	-1	0	.	0
COc1ccccc1C1Nc2c(sc3nc(C)cc(C)c23)C(=O)N1c1ccccc1 (stereo unspecified)	-2	0	2	-1	-2
O=C(Cn1cc(CN(Cc2ccccc2)Cc2ccccc2)nn1)Nc1cc(C(F)(F)F)ccc1Cl	0	6	-3	-21	-2
Cc1ccc(-n2cc(-c3ccccc3)c3c(=O)[nH]cnc32)cc1	-5	1	-19	-66*	0
CC1CCCCN1CCCNC(=O)c1cc(Sc2ccc(Cl)cc2)nc2ccccc12 (stereo unspecified)	-2	16	-4	-20	0
CC(NC(=O)c1cccc(S(=O)(=O)N2CCN(C)CC2)c1)c1ccc(Cl)cc1Cl (stereo unspecified)	-8	16	-5	-45*	0
CC1CCC(NC(=O)CN(C)S(=O)(=O)c2ccc3c(c2)CCC(=O)N3)CC1 (stereo unspecified)	2	3	-2	-31*	0
COc1ccccc1OCCNC(=O)C(CCSC)NC(=O)c1ccccc1Cl (stereo unspecified)	5	3	0	-21	0
CN1CCN(NC(=O)c2cn(-c3ccccc3)nc2-c2cccc(Br)c2)CC1	1	14	-10	-33*	1
O=C(CN1C(=O)C2CCCCC2C1=O)Nc1ccc(OC(F)F)c(Cl)c1 (stereo unspecified)	6	1	-2	-32*	1
COc1ccc(N2CCN(C(=O)c3cn(CC4CCCCC4)nn3)CC2)cc1	3	10	-3	-34*	-1
O=C(Cn1c(=O)oc2cc(S(=O)(=O)N3CCCC3)ccc21)NCc1ccc(F)cc1	-4	11	-5	14	3
SMILES	TRHR enhancer	D1 ag	D1 potentiator	D1 antagonist	TRHR ag
CCN1C(c2ccc(F)cc2)=CS/C1=C(\C#N)c1nnc2n1-c1ccccc1SC2	-4	0	-10	-35*	-1
Cc1cccc(NC(=O)c2c(NC(=O)C(F)(F)F)sc3c2CCCCC3)c1	10	34*	-2	-37*	1
CC1CCN(S(=O)(=O)c2ccc3c(c2)oc(=O)n3CC(=O)N2CCc3ccccc3C2)CC1	-4	0	.	-65*	0
COc1ccc(F)cc1S(=O)(=O)NCC(c1ccco1)S(=O)(=O)c1cccs1 (stereo unspecified)	-7	4	-1	.	5
CCCCN(CC)Cc1ccc(CNC(=S)Nc2cccc(F)c2)o1	-9	34*	-9	-1	-2
CC(Sc1nnnn1C)C(=O)Nc1cc(S(=O)(=O)N2CCCCC2)ccc1Cl (stereo unspecified)	2	1	-4	-3	0
S=c1[nH]ncn1/N=C/c1ccccc1	-16	3	-6	-30*	0
CCCOc1ccc(C2C(=O)N(C3CCCCC3)CC(=O)N2CCc2ccccc2)cc1OC (stereo unspecified)	-7	-1	0	-19	1
O=C(Nc1nnc(S(=O)(=O)N2CCCc3ccccc32)s1)c1cccc(Cl)c1	-4	0	0	5	0
CCN(CC)CCNC(=O)Cc1nn(CC)c(=O)c2ccccc12	-1	4	-6	19	0
COc1ccc(N2CCN(C(=O)c3c(Cl)cnn3C)CC2)cc1	-5	6	-5	-58*	0
Cc1ccccc1CS(=O)(=O)CCC(=O)NCCCN1CCOCC1	-5	0	0	-44*	-1
Cc1ccc(S(=O)(=O)N(C)c2ccc3sc(C)nc3c2)cc1	38*	6	-7	1	-1
O=C(/C=C/c1ccc(F)cc1)Nc1nc2ccccc2[nH]1	-14	5	-1	-31*	-2
COc1ccc(N2CCN(C(=O)c3c(-c4c(F)cccc4Cl)noc3C)CC2)cc1	1	1	-7	10	0
COc1ccc(S(=O)(=O)N2CCCOC2CNC(=O)C(=O)NCc2ccccc2F)cc1C (stereo unspecified)	-4	6	-5	-32*	0
C=CCSc1ncc(-c2ccccc2)cn1	9	3	-4	-31*	0
CCCCCn1c(CCCNC(=O)c2ccc(Cl)cc2)nc2ccccc21	12	7	-1	3	-2
CCCCC(=O)OCC(=O)c1[nH]c(C)c(C(C)=O)c1C	35*	3	-12	-9	0
C/C=N/NC(=O)CCNC(=O)c1ccccc1	33*	1	-5	-7	-1
COc1ccc(N2CCN(S(=O)(=O)c3ccc4c(c3)NC(=O)CS4)CC2)cc1	1	5	7	-16	0
O=C(COc1ccc(Cl)cc1)NCC(c1ccco1)S(=O)(=O)c1ccc(Cl)cc1 (stereo unspecified)	11	3	-4	.	0
O=C(OCn1ncc(Cl)c(Cl)c1=O)c1ccc(C(F)(F)F)cc1	-13	1	-4	-48*	0
